Measured values taken from PubChem BioAssay AID1159580 (chemical genetic matrix, 2015).
Several values for one entry are separate records, joined by “and”; a condition that tells them apart may be missing. Equal values may be shown once. Out of some 5,500 compounds screened, about 2,000 (36%) were called active. Not shown: some 18% with an inconclusive outcome. Rule as the data show it: active = normalized growth mostly below about 0.91 (no sharp cut-off); inconclusive = no clear call, values can overlap the other calls; inactive = mostly above about 0.92. This is one part of the list.

Test: chemical genetic growth profiling, strain panel (AID 1159580);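 also: tested at 20 µM; growth read once vehicle control cultures reached saturation at 30 °C; 1 = growth at the plate median or of vehicle wells; lower values mean less growth of the strain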
Details: S. cerevisiae deletion strains, growth OD

Measured: normalized growth

CCOC(=O)C1=C[C@]2(CC)CCCN3CCc4c(n1c1ccccc41)[C@@H]32
inactive: locus YAL021C, strain ccr4, hits give low values 1.03 | locus YAL026C, strain drs2, hits give low values 1.02 | locus YAL030W, strain snc1, hits give low values 1.03 | locus YBL061C, strain skt5, hits give low values 1.02 | locus YBR009C, strain hhf1, hits give low values 1.02 | locus YBR021W, strain FUR4, hits give low values 1.02 | locus YBR023C, strain chs3, hits give low values 1.03 | locus YBR171W, strain sec66, hits give low values 1.02 | locus YBR229C, strain ROT2, hits give low values 0.957 | locus YBR231C, strain swc5, hits give low values 1.02 | locus YBR279W, strain paf1, hits give low values 1.01 | locus YCL011C, strain gbp2, hits give low values 1.03 | locus YCL016C, strain dcc1, hits give low values 1.02 | locus YCL029C, strain bik1, hits give low values 0.974 | locus YCL061C, strain MRC1, hits give low values 1.02 | locus YCL069W, strain vba3, hits give low values 1.02 | locus YCR088W, strain abp1, hits give low values 1.02 | locus YDL005C, strain med2, hits give low values 1.02 | locus YDL035C, strain GPR1, hits give low values 0.977 | locus YDL040C, strain nat1, hits give low values 1.03 | locus YDL074C, strain BRE1, hits give low values 0.928 | locus YDL101C, strain DUN1, hits give low values 0.957 | locus YDL134C, strain PPH21, hits give low values 0.998 | locus YDL185W, strain tfp1, hits give low values 0.985 | locus YDL192W, strain arf1, hits give low values 0.975 | locus YDR001C, strain nth1, hits give low values 1.03 | locus YDR069C, strain doa4, hits give low values 1.05 | locus YDR101C, strain arx1, hits give low values 0.969 | locus YDR137W, strain rgp1, hits give low values 0.967 | locus YDR150W, strain NUM1, hits give low values 0.984 | locus YDR159W, strain sac3, hits give low values 1.02 | locus YDR162C, strain NBP2, hits give low values 0.937 | locus YDR195W, strain ref2 1.07 | locus YDR297W, strain sur2, hits give low values 1.02 | locus YDR318W, strain mcm21, hits give low values 0.969 | locus YDR334W, strain swr1, hits give low values 1.03 | locus YDR335W, strain msn5, hits give low values 1.01 | locus YDR388W, hits give low values 0.97 | locus YDR392W, strain spt3, hits give low values 0.979 | locus YDR502C, strain sam2, hits give low values 0.947 | locus YEL003W, strain gim4, hits give low values 1.02 | locus YEL037C, strain rad23, hits give low values 1.01 | locus YEL061C, strain CIN8 (second series), hits give low values 1.04 | locus YEL061C, strain CIN8, hits give low values 0.979 | locus YER015W, strain faa2, hits give low values 1.03 | locus YER016W, strain bim1, hits give low values 1.01 | locus YER110C, hits give low values 0.975 | locus YER111C, strain swi4, hits give low values 1.02 | locus YER155C, strain BEM2 (second series), hits give low values 0.992 | locus YER155C, strain BEM2, hits give low values 1.01 | locus YER167W, strain BCK2, hits give low values 1 | locus YFR010W, strain ubp6, hits give low values 1.03 | locus YGL078C, strain dbp3, hits give low values 0.979 | locus YGL086W, strain mad1, hits give low values 0.948 | locus YGL167C, strain pmr1, hits give low values 1.01 | locus YGL173C, strain kem1, hits give low values 1.04 | locus YGL227W, strain vid30, hits give low values 1.03 | locus YGL240W, strain doc1, hits give low values 1.03 | locus YGL248W, strain PDE1, hits give low values 0.954 | locus YGL253W, strain hxk2, hits give low values 1.03 | locus YGR135W, strain pre9, hits give low values 1 | locus YGR252W, strain gcn5, hits give low values 1.03 | locus YHR013C, strain ard1, hits give low values 1.01 | locus YHR027C, strain rpn1, hits give low values 1.03 | locus YHR030C, strain SLT2, hits give low values 0.994 and 1.01 | locus YHR079C, strain IRE1 (second series), hits give low values 0.985 | locus YHR079C, strain IRE1, hits give low values 1.03 | locus YHR094C, strain hxt1, hits give low values 0.977 | locus YHR129C, strain ARP1, hits give low values 0.987 | locus YHR142W, strain chs7, hits give low values 1.01 | locus YHR200W, strain rpn10, hits give low values 0.979 | locus YIL066C, strain RNR3, hits give low values 0.946 | locus YIL073C, strain SPO22, hits give low values 1.02 | locus YIL125W, strain kgd1, hits give low values 0.985 | locus YIR030C, strain dcg1, hits give low values 0.981 | locus YJL092W, strain hpr5, hits give low values 1.02 | locus YJL095W, strain BCK1 (second series), hits give low values 1.01 | locus YJL095W, strain BCK1, hits give low values 0.867 and 1.02 | locus YJL115W, strain asf1, hits give low values 1.05 | locus YJL129C, strain trk1, hits give low values 1.01 | locus YJL134W, strain LCB3, hits give low values 0.991 | locus YJL154C, strain vps35, hits give low values 1.01 | locus YJL164C, strain tpk1, hits give low values 1.01 | locus YJL166W, strain qcr8, hits give low values 1.02 | locus YJL168C, strain set2, hits give low values 0.979 | locus YJL187C, strain SWE1 (second series), hits give low values 0.927 | locus YJR043C, strain POL32, hits give low values 0.941 | locus YJR066W, strain TOR1, hits give low values 0.967
